Pf Dd2 growth: blocks growth of Plasmodium falciparum Dd2 parasites. P. falciparum Dd2 growth, SYBR Green, 72 h; hits give low values. activity change, % at 10 µM. hit rate 2.3% among 94,000; in the data active means activity change below about -80%; inconclusive means no clear call, values can overlap the other calls
C diff HTS: inhibitors of Clostridium difficile growth. Clostridium difficile clinical isolate growth, OD600, 24 h; hits give low values. growth activity, negative = inhibition, % at 16 µg/mL (by protocol). hit rate 0.25% among 86,000. AID 1259249;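 active means mean growth activity at or below -80% and every replicate also at or below -80%; inconclusive means mean at or below -80% but some replicate above -80%; inactive means mean growth activity above -80%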
T cruzi growth-1: blocks T. cruzi growth in NIH3T3 culture | T. cruzi beta-gal in NIH3T3, GalScreen luminescence, 90 h | inhibition, % at 8.34 µM | hit rate 5.9% among 77,000 | AID 624255;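 active means mean inhibition above about 93%, with at least 55% of replicates each passing it, limit read from the data, passing the limit was not always enough; inconclusive means only one of those two conditions holds; inactive means neither condition holds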
T cruzi growth-2: inhibitors of T. cruzi proliferation; T. cruzi beta-gal in NIH3T3, GalScreen luminescence, 90 h; inhibition, % at 8.35 µM; shares compounds with T cruzi growth-1; hit rate 72% among 5,600;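 active means mean replicate inhibition above about 95% and at least 55% of replicates individually reaching it, limit read from the data; inconclusive means only one of the two criteria is met; inactive means neither criterion is met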
T cruzi growth-3: Trypanosoma cruzi proliferation inhibition | inhibition, % at 2.09 µM | T. cruzi beta-gal in NIH3T3, GalScreen luminescence, 90 h | hit rate 21% among 5,600 | shares compounds with T cruzi growth-1 | AID 651740;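 active means mean inhibition above about 95%, with at least 55% of replicates also reaching it, limit read from the data; inconclusive means meets just one of the two conditions; inactive means meets neither condition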
NIH3T3 tox: kills mouse NIH/3T3 fibroblasts. cytotoxicity (signal decrease), % at 8.35 µM. NIH/3T3 viability, CellTiter-Glo ATP luminescence, 90 h. shares compounds with T cruzi growth-1. hit rate 14% among 5,600;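 active means mean signal decrease across replicates above about 35% based on untreated-well scatter, with enough replicates individually passing, limit read from the data; inconclusive means no rule stated though some were filed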
NIH3T3 tox 2: kills mouse NIH/3T3 fibroblasts. shares compounds with T cruzi growth-1. NIH/3T3 viability, CellTiter-Glo ATP luminescence, 90 h. inhibition, % at 24.9 µM. hit rate 56% among 5,600. AID 651744;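 active means mean loss of cell viability signal at or above a set limit, and enough replicates individually reaching it; inconclusive means meets only the mean limit or only the replicate share; inactive means meets neither condition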
Each line names hits and unclear results; the compound was inactive in the other large screens (follow-up assays come after a bar, where shown); ! = a repeat was not active. An excerpt weighted towards active compounds, which were near 6.8% of everything screened.

Cc1ccc(S(=O)(=O)Nc2cccc3c2O[C@H](CN(C)Cc2ccc(Oc4ccccc4)cc2)[C@@H](C)CN([C@H](C)CO)C3=O)cc1	none
C[C@H](CO)N1C[C@H](C)[C@@H](CN(C)C(=O)Cc2ccncc2)Oc2ncc(C#Cc3ccccc3F)cc2C1=O	T cruzi growth-1 inconclusive | T cruzi growth-2 111.6 | T cruzi growth-3 inactive | NIH3T3 tox inactive | NIH3T3 tox 2 inconclusive
C[C@H](CO)N1C[C@H](C)[C@H](CN(C)Cc2ccccc2)Oc2ncc(/C=C/c3ccccc3)cc2C1=O	T cruzi growth-1 120! | T cruzi growth-2 117 | T cruzi growth-3 inactive | NIH3T3 tox 37 | NIH3T3 tox 2 102
CN1C(=O)c2cc(NS(=O)(=O)c3ccc(Cl)cc3)ccc2OC[C@H]2O[C@@H](CC(=O)N3CCc4ccccc4C3)CC[C@H]21	none
CN1CCN(C(=O)[C@H]2[C@H](CO)[C@H]3Cn4c(cccc4=O)[C@H]3N2Cc2ccccc2F)CC1	none (no result: Pf Dd2 growth)
COCC(=O)N1CCCCN2[C@H](C1)[C@@H](c1ccc(C#Cc3ccccc3)cc1)[C@@H]2CO	none
COc1ccccc1-c1ccc([C@H]2[C@@H](CO)N3CCCCN(C(=O)c4cccnc4)C[C@@H]23)cc1	none
CCCC#Cc1ccc([C@@H]2[C@@H](CO)N(C(=O)C3CCC3)[C@H]2C#N)cc1	none
C[C@H](CO)N1C[C@H](C)[C@H](CN(C)C(=O)Cc2ccccc2)Oc2ncc(C#CCN(C)C)cc2C1=O	none (no result: T cruzi growth-1)
O=C(Nc1cccc(F)c1)N[C@H]1CC[C@@H](CCNS(=O)(=O)c2cccc(Cl)c2)O[C@H]1CO	none (no result: C diff HTS)
CC(=O)N1CC[C@H]2[C@H](CO)Nc3ccc(-c4ccc(F)cc4)cc3[C@H]21	none
C[C@@H]1CCCCO[C@@H](CN(C)C(=O)Nc2ccc3c(c2)OCO3)[C@H](C)CN([C@@H](C)CO)C(=O)c2cc(NC(=O)c3ccccc3)ccc2O1	none
O=C(C[C@H]1CC[C@@H]2[C@H](COC[C@@H](O)CN2Cc2cccc(Cl)c2)O1)NCC1CCCCC1	T cruzi growth-1 111.3 (no result: Pf Dd2 growth) | T cruzi growth-2 inactive | T cruzi growth-3 inactive | NIH3T3 tox inactive | NIH3T3 tox 2 inactive
C[C@@H]1CN([C@H](C)CO)S(=O)(=O)c2ccc(C3=CCCC3)cc2O[C@@H]1CN(C)C(=O)Nc1ccc2c(c1)OCO2	none
CO[C@H]1CN(C)C(=O)c2cc(NS(=O)(=O)c3cn(C)cn3)ccc2OC[C@H](C)N(Cc2cccc(F)c2)C[C@H]1C	none (no result: C diff HTS, T cruzi growth-1)
COCC(=O)Nc1ccc2c(c1)OC[C@@H](C)N(Cc1cncnc1)C[C@H](C)[C@H](OC)CN(C)C2=O	none (no result: T cruzi growth-1)
CO[C@H]1CN(C)C(=O)c2ccc(NC(=O)Nc3cc(F)ccc3F)cc2OC[C@@H](C)NC[C@@H]1C	none (no result: C diff HTS)
C[C@H](NC(=O)[C@@H]1N[C@@H]2c3ccc(C4=CCCC4)c(=O)n3C[C@@H]2[C@H]1CO)c1ccccc1	T cruzi growth-1 96.7 (no result: Pf Dd2 growth) | T cruzi growth-2 inactive | T cruzi growth-3 inactive | NIH3T3 tox inactive | NIH3T3 tox 2 inactive
C[C@@H]1CN([C@H](C)CO)C(=O)Cc2cc(NC(=O)CCCCCC(=O)Nc3ccccc3N)ccc2O[C@@H]1CN(C)Cc1ccc(C(F)(F)F)cc1	none
CN(C)C(=O)c1cccc(-c2ccc3c(c2)[C@H]2[C@H](CCN2C(=O)Nc2cccc(F)c2)[C@@H](CO)N3C)c1	none
Cc1ccccc1-c1ccc([C@H]2[C@@H](CO)N3CCCCN(C(=O)c4cccnc4)C[C@@H]23)cc1	T cruzi growth-1 103 | T cruzi growth-2 99 | T cruzi growth-3 102 | NIH3T3 tox 38 | NIH3T3 tox 2 49
COCCNC(=O)C[C@H]1CC[C@H]2[C@@H](COC[C@@H](O)CN2S(=O)(=O)c2ccccc2C)O1	none (no result: C diff HTS)
C[C@@H]1CCCCO[C@@H](CN(C)Cc2ccc3c(c2)OCO3)[C@@H](C)CN([C@H](C)CO)C(=O)c2cc(NC(=O)Nc3ccc(F)cc3)ccc2O1	T cruzi growth-1 96.9 | T cruzi growth-2 113.8 | T cruzi growth-3 inactive | NIH3T3 tox inactive | NIH3T3 tox 2 inactive
Cc1ccc(S(=O)(=O)Nc2ccc3c(c2)C(=O)N([C@H](C)CO)C[C@H](C)[C@H](CN(C)C(=O)Nc2ccccc2)OCCCC[C@H](C)O3)cc1	T cruzi growth-1 99.9 (no result: C diff HTS) | T cruzi growth-2 108.7 | T cruzi growth-3 inactive | NIH3T3 tox inactive | NIH3T3 tox 2 inactive
COCC#Cc1cnc2c(c1)C(=O)N([C@H](C)CO)C[C@@H](C)[C@H](CN(C)Cc1ccc(-c3ccccc3)cc1)O2	T cruzi growth-1 119 | T cruzi growth-2 108 | T cruzi growth-3 inactive | NIH3T3 tox inactive | NIH3T3 tox 2 102
C[C@@H]1CN([C@H](C)CO)C(=O)c2cc(NC(=O)C3CCCCC3)ccc2O[C@@H](C)CCCCO[C@@H]1CN(C)Cc1ccncc1	T cruzi growth-1 104.6 | T cruzi growth-2 inactive | T cruzi growth-3 inactive | NIH3T3 tox inactive | NIH3T3 tox 2 inactive
CN(C)C(=O)C[C@@H]1CC[C@H](NC(=O)C2CCOCC2)[C@@H](CO)O1	none (no result: C diff HTS)
C[C@@H]1CN([C@H](C)CO)C(=O)c2cc(NC(=O)Nc3cccc4ccccc34)ccc2O[C@H]1CN(C)C(=O)Nc1ccc(F)cc1	none
CC12N=C3SCc4ccccc4CN3[C@H](c3ccccc3O1)[C@H]2CO	none (no result: Pf Dd2 growth, T cruzi growth-1)
C[C@@H]1CCCCO[C@H](CN(C)S(=O)(=O)c2ccccc2)[C@@H](C)CN([C@H](C)CO)C(=O)c2cc(NC(=O)Nc3ccc(C(F)(F)F)cc3)ccc2O1	T cruzi growth-1 115 | T cruzi growth-2 inconclusive | T cruzi growth-3 inactive | NIH3T3 tox inactive | NIH3T3 tox 2 inactive
C[C@H](CO)N1C[C@H](C)[C@@H](CN(C)Cc2ccc(Oc3ccccc3)cc2)Oc2ccc(NC(=O)Nc3ccc(F)cc3)cc2C1=O	none
CCCC#Cc1ccc2c(c1)O[C@H](CN(C)CC1CCOCC1)[C@@H](C)CN([C@H](C)CO)S2(=O)=O	none (no result: T cruzi growth-1)
CN1C(=O)c2cc(NC(=O)c3ccc(C(F)(F)F)cc3)ccc2OC[C@@H]2O[C@H](CC(=O)NC3Cc4ccccc4C3)CC[C@H]21	T cruzi growth-1 104.9 | T cruzi growth-2 113.4 | T cruzi growth-3 inactive | NIH3T3 tox inactive | NIH3T3 tox 2 inconclusive
O=C(C1CC1)N1CC[C@@H]2[C@H](CO)Nc3ccc(-c4cccc(F)c4)cc3[C@@H]21	T cruzi growth-1 116 | T cruzi growth-2 104 | T cruzi growth-3 inactive | NIH3T3 tox inactive | NIH3T3 tox 2 inactive
C[C@@H]1CN([C@H](C)CO)C(=O)c2cccc(NC(=O)C3CC3)c2O[C@H]1CN(C)Cc1ccc(C(F)(F)F)cc1	none
C[C@H]1CN([C@@H](C)CO)C(=O)c2cc(NS(=O)(=O)c3ccc(Cl)cc3)ccc2O[C@@H]1CN(C)Cc1ccc(-c2ccccc2)cc1	T cruzi growth-1 111 | T cruzi growth-2 103 | T cruzi growth-3 inactive | NIH3T3 tox inactive | NIH3T3 tox 2 104
